# Source: PubChem BioAssay
# DT40 TDP1 CPT – growth inhibition of DT40 Tdp1-/-;hTDP1 cells with camptothecin (screen for TDP1 inhibitors) | chicken DT40 Tdp1-/-;hTDP1 cells + 20 nM CPT, ATP luminescence, 48 h | Potency, µM (highest dose often 46.2 µM), inactives show at the top dose activity change, negative = growth inhibition, hits mostly inhibitors | actives 12% (n = 420,000); also: potency is read from the fitted curve at half-maximal effect; nearly all actives have a fitted effect of over 55% in size
#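 Chicken DT40 Tdp1-/- cells complemented with human TDP1, 400 cells/well, exposed to compounds plus 20 nM camptothecin for at least 48 h at 37 C; viability read as ATP content by CellTiter-Glo luminescence.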
# IL-1B inflam inh – inhibitors of inflammasome signaling (IL-1 beta secretion); THP-1 LPS/ATP IL-1B secretion, AlphaLISA, 16 h; stronger effect = lower value; activity change, % at 57.5 µM; actives 4.7% (n = 360,000); AID 743279; in the data active = activity change below about -50%; inconclusive = mostly about -30% to -49%
#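 THP-1 cells pretreated 1 hr with compounds (up to 57.5 uM final), then stimulated with LPS (250 ng/mL final) plus ATP (1.25 mM final); secreted IL-1B measured by AlphaLISA after 16 hr, decreased signal indicating inhibition.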
# Giardia kill – kills Giardia lamblia. AID 540267. Giardia lamblia trophozoite viability. actives 0.15% (n = 340,000). activity change, % at 7.66 µM, hits read low; in the data active = activity change below about -80%; inconclusive = between about -30% and that limit;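 also: parasites exposed to compound for two days anaerobically before the ATP read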
#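 ATP-content bioluminescence gauges trophozoite survival. Cells (100/well) receive compound and incubate anaerobically for 48 hrs at 37 deg C; detection reagent follows for 15-30 min at room temperature.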
# DT40 TDP1 no CPT – qHTS for Inhibitors of human tyrosyl-DNA phosphodiesterase 1 (TDP1): qHTS in cells in absence of CPT. DT40 Tdp1-/- hTDP1 cells, no CPT, ATP luminescence, 48 h. Potency, µM (highest dose often 46.2 µM), for the others: top-dose activity change, negative = growth inhibition, usual class: inhibitors. actives 15% (n = 420,000). AID 686978, 2013; also: potency is read from the fitted curve at half-maximal effect; nearly all actives have a fitted effect of over 55% in size
#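 A cellular qHTS used chicken DT40 cells lacking endogenous Tdp1 but carrying stably transfected human TDP1. Compounds were applied without camptothecin, and cell growth kinetics were judged by ATP-dependent luminescence after ≥48 hr.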
# ELG1 repair inh – inhibitors of ELG1-dependent DNA repair in HEK293T cells; HEK293T ELG1-luciferase reporter, luminescence, 16 h; DNA damage induced by 5-fluorouridine; Potency, µM (top dose mostly 46.1 µM), for the others: at the highest dose activity change, negative = inhibition, actives largely listed as inhibitors; actives 2.3% (n = 330,000); also: potency is read from the fitted curve at half-maximal effect; nearly all actives have a fitted effect of over 55% in size
#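 Cells (2,000 per well) received 5-fluorouridine plus test compound or DMSO and were incubated 16 hr at 37 °C, 5% CO2. Luciferase activity was read by luminescence 30 min after ONE-Glo addition; signal suppression marked inhibition of damage-induced ELG1 function.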
# TDP1 block – inhibitors of human tyrosyl-DNA phosphodiesterase TDP1; recombinant TDP1, AlphaScreen DNA substrate cleavage; Potency, µM (top dose mostly 130 µM), inactives show at the highest dose activity change, negative = inhibition, actives largely listed as inhibitors; actives 0.28% (n = 350,000); also: potency is read from the fitted curve at half-maximal effect; nearly all actives have a fitted effect of over 40% in size
# Target sequence (Q9NUW8 whole entry, looked up): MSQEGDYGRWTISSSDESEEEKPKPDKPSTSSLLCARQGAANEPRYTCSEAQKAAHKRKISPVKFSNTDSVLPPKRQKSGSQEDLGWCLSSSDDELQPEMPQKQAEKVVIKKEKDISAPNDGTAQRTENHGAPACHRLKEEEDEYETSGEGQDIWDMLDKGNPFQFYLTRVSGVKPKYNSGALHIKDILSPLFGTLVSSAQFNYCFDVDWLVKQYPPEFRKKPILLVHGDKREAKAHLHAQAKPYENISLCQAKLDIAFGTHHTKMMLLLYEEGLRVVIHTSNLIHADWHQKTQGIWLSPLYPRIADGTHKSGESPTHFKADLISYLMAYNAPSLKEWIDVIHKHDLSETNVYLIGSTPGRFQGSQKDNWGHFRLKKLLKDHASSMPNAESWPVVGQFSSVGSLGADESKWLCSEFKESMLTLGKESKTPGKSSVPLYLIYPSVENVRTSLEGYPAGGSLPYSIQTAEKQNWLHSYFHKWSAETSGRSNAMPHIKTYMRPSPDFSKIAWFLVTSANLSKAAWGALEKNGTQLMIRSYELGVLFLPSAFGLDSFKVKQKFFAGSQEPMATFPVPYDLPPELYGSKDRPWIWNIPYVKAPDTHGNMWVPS
#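 Enzyme-compound mixtures sat 15 min at room temperature, followed by a 5 min reaction with 15 nM final substrate and 10 min with AlphaScreen beads. Recombinant human Tdp1 was used at 1 nM final.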
# An asterisk follows results filed as active; u = inconclusive; x = no result shown; ! = a repeat was not active; [ ] = remark or other dose. Sampled rows, rich in hits. Any-hit rate of the full collection: about 19%. Unless noted, calls follow the shape of the dose curve; as a rule, active = well fitted curve in the direction sought with a large enough effect; inconclusive = small, poorly fitted or top-dose-only effect, or another doubt; inactive = no such curve, though single readings can be large; an effect the other way counts as inactive or inconclusive. % is scaled to controls: 0 for no effect and ±100 for the full control effect.
SMILES,DT40 TDP1 CPT,IL-1B inflam inh,Giardia kill,DT40 TDP1 no CPT,ELG1 repair inh,TDP1 block
COc1ccc(C(=O)N2c3nc(-c4ccco4)nn3C3(CCCCC3)[C@@H]3CCCC[C@@H]32)cc1OC,16.4µM*,x,x,u,x,2.6%
CCCCCNC(=O)c1cc(S(=O)(=O)N2CCCC2)ccc1F,u,34.9,-12.3,-39.2%,4.3%,7.9%
C=CCNc1ncnc2c1ncn2C1OC(CO)C(O)C1O (stereo not given),18.4µM*,65.9,-13.9,20.6µM*,-19.3%,5.0%
CC(C)=C1C(=O)C(c2ccccc2)=C2CN3C(=O)N(CCc4ccccc4)C(=O)[C@]3(C)[C@H]21,x,x,x,x,x,7.5%
CCOCCc1nn2c(=O)cc(COC(=O)c3ccccc3OC)nc2s1,u,x,x,u,x,4.5%
CCOC(=O)C1=C(C)N=c2s/c(=C/c3cccc([N+](=O)[O-])c3O)c(=O)n2C1c1ccccc1 (stereo not given),13µM*,14.0,u,16.4µM*,2.5%,x
CCCSc1ncc(Cl)c(C(=O)Nc2scc(-c3ccc(C)cc3)c2C(=O)OCC)n1,3.2%,x,x,0.2%,x,9.8%
CCOc1ccc(-c2c(C)nn3c(C)c(C(=O)NCc4cccc(OC)c4)cnc23)cc1OCC,9.2µM*,x,x,u,x,1.9%
CC(=O)c1ccc(N2CCN(C(=O)c3ccc(Cn4c(=S)[nH]c5ccc(N6CCOCC6)cc5c4=O)cc3)CC2)cc1,3.26µM*,28.8,-1.9,2.59µM*,u,2.3%
CCOc1ccc(NS(=O)(=O)c2ccc3[nH]cc(C(=O)N(C)C4CCCCC4)c(=O)c3c2)cc1,3.6%,x,x,-7.5%,x,-3.8%
CCOC(=O)/C=C1\CC(C(=O)OCC)Oc2c(OC)cccc21 (stereo not given),u,14.4,-20.8,23.1µM*!,2.8%,0.1%[56.1 µM]
COc1ccc(C(=O)NCc2ccc3c(c2)CCN3C(=O)c2ccc(F)cc2)cc1,u,x,x,20.6µM*,x,5.4%
C=C[C@@H]1c2cccc(C)c2N(S(=O)(=O)c2ccc(C)cc2)[C@H](c2ccccc2)C1(C#N)S(=O)(=O)c1ccccc1 (stereo not given in full),u,34.9,-4.9,20.6µM*,17.2%,2.2%
COc1ccc2sc(-c3ccc(S(C)(=O)=O)cc3)c(-c3ccc4c(c3)OCCO4)c2c1,u,-26.5,-2.1,u,5.0%,2.1%
CCOC(=O)COc1c(Br)cc(/C=C2\SC(=O)N(CC(=O)N3CCCC3)C2=O)cc1OC,-22.6%,-51.2*,11.5,-23.0%,1.7%,2.2%
CC[C@]12c3[nH]c4ccc(Cl)cc4c3CCN1C(=O)[C@@H](CC(=O)NCCN1CCOCC1)C[C@@H]2C(=O)N1CCN(C(=O)c2ccco2)CC1,-12.0%,-6.7,u,-1.6%,4.0%,0.2%[56.1 µM]
Cc1ccccc1NS(=O)(=O)c1ccc(C(=O)N(C)CC(=O)Nc2ccccc2Br)cc1,u,12.4,4.2,-17.4%,0.0%,1.9%
Cc1ccc2nc(-c3ccc(Cl)c(NC(=O)COc4cccc(C)c4C)c3)oc2c1,-4.2%,x,x,-2.3%,x,-0.6%
COc1cccc(C(O)c2nc(-c3cnn(C)c3)cs2)c1 (stereo not given),u,42.2,x,u,x,x
Cc1ccc(-c2nnc(Nc3ccc(O)cc3)c3ccccc23)cc1S(=O)(=O)N1CCN(C)CC1,u,x,x,18.4µM*,x,x
COc1ccc2c(c1)CCc1cn[nH]c1-2,u,-9.9,-14.9,23.1µM*,-0.1%,x
Cc1ccc(OCC(=O)N2CCc3ccccc3C2)c(C)c1,-11.9%,u,2.3,u,21.4%,-3.3%
C=CCOc1ccc(/C=N/NC(=O)c2c(C)nc3ccc(Cl)cn23)cc1,24.0%,33.7,-7.0,u,-0.5%,x
O=C(Nc1ccc(F)cc1)N1CCc2ccccc2C1,-27.9%,-55.2*,-6.2,u,u,7.7%
Cc1ccc2nc(Cl)c(/C=N/NC(=O)[C@H]3C[C@@H]3c3ccccc3)cc2c1,-16.0%,0.0,1.3,u,-6.3%,5.9%
SMILES,DT40 TDP1 CPT,IL-1B inflam inh,Giardia kill,DT40 TDP1 no CPT,ELG1 repair inh,TDP1 block
CC(C)(C)OC(=O)[C@H](Cc1ccccc1)NC(=O)c1nc[nH]c1C(=O)NCc1ccccc1,u,-29.1,8.4,-29.6%,-14.7%,10.3%
CCCCCN1C2=NCCN2c2ccccc21,29.1µM*,-1.6,38.6,16.4µM*,-11.4%,3.6%[56.1 µM]
N=c1c(C(=O)NCCc2ccccc2)cc2c(=O)n3ccccc3nc2n1CCCN1CCOCC1,-26.5%,-56.2*,4.9,14.6µM*,5.0%,6.5%
CCc1ccc2[nH]c(=O)c(CN(CCN(CC)CC)C(=O)NC3CCCCC3)cc2c1,14.6µM*,-55.8*,3.1,25.9µM*,1.1%,9.8%
COc1ccc(OC)c(-c2csc(NC(=O)c3ccc4c(c3)OCO4)n2)c1,u,-3.4,-7.5,14.6µM*,-15.1%,5.0%
O=C(NCc1ccc2c(c1)OCO2)c1ccc(Cl)c(S(=O)(=O)N2CCOCC2)c1,u,-9.5,12.8,-26.8%,-15.6%,2.3%
CCOc1cc(C(=S)N2CCC(O)CC2)ccc1OS(=O)(=O)c1ccc(Br)cc1,u,-82.4*,0.5,18.4µM*,u,4.7%
CCN(CC)S(=O)(=O)c1cccc(C(=O)Nc2ccc(C#N)cc2)c1,u,-15.5,27.1,8.2µM*,u,0.0%
O=C(NCc1ccccc1F)Nc1nnc([C@H]2C[C@H](O)[C@@H](CO)O2)s1,u,3.9,x,u,x,x
C[C@@H]1CC=C[C@H]2[C@H]1C(=O)N(Cc1ccccc1)[C@H]2c1ccc(-c2cc3ccccc3s2)cc1F,16.4µM*,28.5,5.3,14.6µM*,u,-2.4%
Cn1c(=O)c2c(nc(N3CCOCC3)n2Cc2c(F)cccc2Cl)n(C)c1=O,20.6µM*,6.1,-0.1,23.1µM*,-10.0%,5.2%
C=CC[C@@H](CC(=O)N[C@H](CO)Cc1ccccc1)C(=O)N[C@@H](C)COC(=O)[C@@H](CC=C)Cc1ccc(F)cc1,u,19.9,10.2,18.4µM*,u,0.5%
Cc1ccc(NC(=O)CN2CCc3ccccc3C2)cc1S(=O)(=O)N(C)C,u,18.1,17.3,23.1µM*,u,1.2%
COC(=O)[C@H](Cc1ccccc1)NC(=O)O[C@@H]1C(=O)c2cc(Br)ccc2O[C@H]1c1ccc2c(c1)OCO2,x,x,x,x,x,6.9%
